# According to ChEMBL document CHEMBL1961873, “Compounds: GSK PKIS; Assays: Nanosyn kinase panel” (2012):
# Key:
# [1] = molecular target: Serine/threonine-protein kinase pim-2 (Homo sapiens) (UniProt Q9P1W9); conditions: at 1 µM;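 note: each value is a mean of the inhibition measurements against the kinase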
# [2] = molecular target: Serine/threonine-protein kinase pim-3 (Homo sapiens) (UniProt Q86V86); conditions: at 0.1 µM
# [3] = molecular target: Serine/threonine-protein kinase pim-3 (Homo sapiens) (UniProt Q86V86); conditions: at 1 µM
# [4] = molecular target: T1, MAP kinase-activated protein kinase 5 (Homo sapiens) (UniProt Q8IW41); conditions: at 0.1 µM
# T1 sequence (whole entry): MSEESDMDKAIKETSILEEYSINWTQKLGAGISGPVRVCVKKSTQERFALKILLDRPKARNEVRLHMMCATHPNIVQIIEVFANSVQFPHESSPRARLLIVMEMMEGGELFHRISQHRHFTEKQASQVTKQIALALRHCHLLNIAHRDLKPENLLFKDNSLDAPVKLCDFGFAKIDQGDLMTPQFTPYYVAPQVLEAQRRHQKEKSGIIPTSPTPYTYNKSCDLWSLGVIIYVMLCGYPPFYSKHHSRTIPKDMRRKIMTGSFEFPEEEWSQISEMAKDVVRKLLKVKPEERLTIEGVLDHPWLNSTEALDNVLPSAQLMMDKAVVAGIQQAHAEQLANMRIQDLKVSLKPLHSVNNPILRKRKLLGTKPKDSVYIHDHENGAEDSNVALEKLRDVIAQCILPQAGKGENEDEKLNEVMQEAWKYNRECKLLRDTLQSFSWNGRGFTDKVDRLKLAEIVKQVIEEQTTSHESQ
# [5] = molecular target: T1, MAP kinase-activated protein kinase 5 (Homo sapiens); conditions: at 1 µM
# [6] = molecular target: Serine/threonine-protein kinase SIK1 (Homo sapiens) (UniProt P57059); conditions: at 0.1 µM
# Sequence of Serine/threonine-protein kinase SIK1 (Homo sapiens) (P57059 whole entry): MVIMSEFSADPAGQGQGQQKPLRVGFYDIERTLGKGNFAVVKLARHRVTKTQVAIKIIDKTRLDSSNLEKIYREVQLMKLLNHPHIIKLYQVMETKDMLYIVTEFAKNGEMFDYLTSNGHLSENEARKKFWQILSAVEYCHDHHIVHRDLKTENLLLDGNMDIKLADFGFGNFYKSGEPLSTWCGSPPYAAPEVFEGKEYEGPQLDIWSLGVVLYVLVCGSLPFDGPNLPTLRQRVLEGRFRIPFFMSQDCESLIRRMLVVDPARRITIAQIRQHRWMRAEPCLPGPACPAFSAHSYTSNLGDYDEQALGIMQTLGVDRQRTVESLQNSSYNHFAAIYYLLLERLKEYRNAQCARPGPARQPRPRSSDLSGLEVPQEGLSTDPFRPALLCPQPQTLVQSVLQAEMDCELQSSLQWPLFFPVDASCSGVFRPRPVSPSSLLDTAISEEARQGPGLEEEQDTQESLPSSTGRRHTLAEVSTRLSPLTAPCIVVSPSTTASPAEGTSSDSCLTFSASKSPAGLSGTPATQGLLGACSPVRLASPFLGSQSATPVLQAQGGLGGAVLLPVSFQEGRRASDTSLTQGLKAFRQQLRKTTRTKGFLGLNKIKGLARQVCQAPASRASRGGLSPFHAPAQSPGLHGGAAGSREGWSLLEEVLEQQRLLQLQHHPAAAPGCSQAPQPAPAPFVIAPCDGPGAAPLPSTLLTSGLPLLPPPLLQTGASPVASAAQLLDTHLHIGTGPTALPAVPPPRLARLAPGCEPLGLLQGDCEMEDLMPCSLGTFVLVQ
# [7] = molecular target: Serine/threonine-protein kinase SIK1 (Homo sapiens) (UniProt P57059); conditions: at 1 µM
# [8] = molecular target: Serine/threonine-protein kinase SIK2 (Homo sapiens) (UniProt Q9H0K1); conditions: at 0.1 µM
# Sequence of Serine/threonine-protein kinase SIK2 (Homo sapiens) (Q9H0K1 whole entry, looked up): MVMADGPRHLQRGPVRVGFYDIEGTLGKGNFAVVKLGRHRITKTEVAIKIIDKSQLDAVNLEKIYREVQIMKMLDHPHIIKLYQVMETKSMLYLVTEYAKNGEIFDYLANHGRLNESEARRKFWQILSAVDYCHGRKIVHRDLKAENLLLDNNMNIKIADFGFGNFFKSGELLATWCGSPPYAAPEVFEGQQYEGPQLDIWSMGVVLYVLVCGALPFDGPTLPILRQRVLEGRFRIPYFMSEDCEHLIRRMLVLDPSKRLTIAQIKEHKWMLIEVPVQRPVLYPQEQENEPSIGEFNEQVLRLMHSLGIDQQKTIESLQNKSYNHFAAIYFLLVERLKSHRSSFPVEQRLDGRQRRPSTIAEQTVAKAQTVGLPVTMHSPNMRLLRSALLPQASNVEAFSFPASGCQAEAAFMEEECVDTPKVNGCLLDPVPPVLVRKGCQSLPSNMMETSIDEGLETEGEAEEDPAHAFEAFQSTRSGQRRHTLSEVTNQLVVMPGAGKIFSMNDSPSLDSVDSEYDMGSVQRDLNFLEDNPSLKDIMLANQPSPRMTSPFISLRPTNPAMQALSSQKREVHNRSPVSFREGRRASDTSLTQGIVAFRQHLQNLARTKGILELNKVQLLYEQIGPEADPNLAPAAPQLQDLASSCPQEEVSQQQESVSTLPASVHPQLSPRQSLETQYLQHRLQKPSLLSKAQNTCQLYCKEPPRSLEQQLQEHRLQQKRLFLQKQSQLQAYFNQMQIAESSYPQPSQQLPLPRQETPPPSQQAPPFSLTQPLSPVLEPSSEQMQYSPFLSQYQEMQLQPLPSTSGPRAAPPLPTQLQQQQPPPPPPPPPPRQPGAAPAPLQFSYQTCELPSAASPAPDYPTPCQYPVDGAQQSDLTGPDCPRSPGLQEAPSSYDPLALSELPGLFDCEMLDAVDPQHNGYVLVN
# [9] = molecular target: Serine/threonine-protein kinase SIK2 (Homo sapiens) (UniProt Q9H0K1); conditions: at 1 µM
# [10] = molecular target: T2, Serine/threonine-protein kinase TBK1 (Homo sapiens) (UniProt Q9UHD2); conditions: at 0.1 µM
# T2 sequence (whole entry): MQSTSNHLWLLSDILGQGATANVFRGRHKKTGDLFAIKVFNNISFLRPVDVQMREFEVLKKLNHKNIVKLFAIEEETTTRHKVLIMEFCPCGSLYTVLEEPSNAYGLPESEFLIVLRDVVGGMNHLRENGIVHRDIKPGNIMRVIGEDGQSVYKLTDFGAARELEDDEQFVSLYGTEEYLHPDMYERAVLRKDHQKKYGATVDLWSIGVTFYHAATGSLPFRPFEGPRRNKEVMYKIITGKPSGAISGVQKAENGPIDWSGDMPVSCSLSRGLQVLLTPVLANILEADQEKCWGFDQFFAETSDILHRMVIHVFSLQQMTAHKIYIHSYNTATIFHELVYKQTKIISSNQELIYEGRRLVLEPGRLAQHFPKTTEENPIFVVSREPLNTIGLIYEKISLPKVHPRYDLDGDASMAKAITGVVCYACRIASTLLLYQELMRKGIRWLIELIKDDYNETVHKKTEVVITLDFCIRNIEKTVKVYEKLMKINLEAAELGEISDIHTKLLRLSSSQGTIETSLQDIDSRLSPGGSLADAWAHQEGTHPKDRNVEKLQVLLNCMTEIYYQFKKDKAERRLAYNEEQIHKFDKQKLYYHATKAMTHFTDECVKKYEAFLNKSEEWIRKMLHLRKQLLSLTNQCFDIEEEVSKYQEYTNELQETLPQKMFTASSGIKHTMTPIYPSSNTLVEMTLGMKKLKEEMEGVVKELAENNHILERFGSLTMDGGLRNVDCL
# [11] = molecular target: T2, Serine/threonine-protein kinase TBK1 (Homo sapiens); conditions: at 1 µM
# [12] = molecular target: T3, Testis-specific serine/threonine-protein kinase 1 (Homo sapiens) (UniProt Q9BXA7); conditions: at 0.1 µM
# T3 sequence (whole entry): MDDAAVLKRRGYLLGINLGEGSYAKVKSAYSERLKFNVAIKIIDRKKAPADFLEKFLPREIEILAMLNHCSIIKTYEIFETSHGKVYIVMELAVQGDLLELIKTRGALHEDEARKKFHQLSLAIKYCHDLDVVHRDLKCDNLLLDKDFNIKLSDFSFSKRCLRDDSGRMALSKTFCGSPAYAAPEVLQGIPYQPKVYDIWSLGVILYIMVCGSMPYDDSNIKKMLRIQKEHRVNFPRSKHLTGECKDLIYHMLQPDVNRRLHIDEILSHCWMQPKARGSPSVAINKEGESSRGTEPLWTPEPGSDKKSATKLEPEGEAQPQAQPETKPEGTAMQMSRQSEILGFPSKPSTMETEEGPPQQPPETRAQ
# [13] = molecular target: T3, Testis-specific serine/threonine-protein kinase 1 (Homo sapiens); conditions: at 1 µM
# [14] = molecular target: T4, Testis-specific serine/threonine-protein kinase 2 (Homo sapiens) (UniProt Q96PF2); conditions: at 0.1 µM
# T4 sequence (whole entry): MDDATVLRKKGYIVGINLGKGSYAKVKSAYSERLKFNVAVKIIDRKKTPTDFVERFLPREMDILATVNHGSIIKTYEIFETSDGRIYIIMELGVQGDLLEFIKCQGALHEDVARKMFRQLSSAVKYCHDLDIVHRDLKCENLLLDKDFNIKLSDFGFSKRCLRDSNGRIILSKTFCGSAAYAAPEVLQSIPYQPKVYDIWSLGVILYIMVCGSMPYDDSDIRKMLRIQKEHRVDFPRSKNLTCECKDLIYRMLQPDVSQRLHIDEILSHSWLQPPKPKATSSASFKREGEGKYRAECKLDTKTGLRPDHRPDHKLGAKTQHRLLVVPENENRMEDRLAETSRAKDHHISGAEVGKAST
# [15] = molecular target: T4, Testis-specific serine/threonine-protein kinase 2 (Homo sapiens); conditions: at 1 µM
# [16] = molecular target: Casein kinase I isoform alpha (Homo sapiens) (UniProt P48729); conditions: at 0.1 µM
# Sequence of Casein kinase I isoform alpha (Homo sapiens) (P48729 2-337 limits assumed): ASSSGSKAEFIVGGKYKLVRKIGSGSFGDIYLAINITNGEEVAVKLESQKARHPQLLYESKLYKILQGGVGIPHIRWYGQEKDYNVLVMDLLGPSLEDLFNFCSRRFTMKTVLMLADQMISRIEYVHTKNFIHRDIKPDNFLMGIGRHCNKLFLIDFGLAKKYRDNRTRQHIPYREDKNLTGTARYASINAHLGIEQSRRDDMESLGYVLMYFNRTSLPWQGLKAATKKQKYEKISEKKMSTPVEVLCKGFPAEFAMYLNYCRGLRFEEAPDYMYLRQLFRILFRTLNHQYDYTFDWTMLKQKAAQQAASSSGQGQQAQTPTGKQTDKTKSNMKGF
# [17] = molecular target: Casein kinase I isoform alpha (Homo sapiens) (UniProt P48729); conditions: at 1 µM
# [18] = molecular target: Casein kinase I isoform gamma-1 (Homo sapiens) (UniProt Q9HCP0); conditions: at 0.1 µM
# Sequence of Casein kinase I isoform gamma-1 (Homo sapiens) (Q9HCP0 whole entry, looked up, canonical isoform): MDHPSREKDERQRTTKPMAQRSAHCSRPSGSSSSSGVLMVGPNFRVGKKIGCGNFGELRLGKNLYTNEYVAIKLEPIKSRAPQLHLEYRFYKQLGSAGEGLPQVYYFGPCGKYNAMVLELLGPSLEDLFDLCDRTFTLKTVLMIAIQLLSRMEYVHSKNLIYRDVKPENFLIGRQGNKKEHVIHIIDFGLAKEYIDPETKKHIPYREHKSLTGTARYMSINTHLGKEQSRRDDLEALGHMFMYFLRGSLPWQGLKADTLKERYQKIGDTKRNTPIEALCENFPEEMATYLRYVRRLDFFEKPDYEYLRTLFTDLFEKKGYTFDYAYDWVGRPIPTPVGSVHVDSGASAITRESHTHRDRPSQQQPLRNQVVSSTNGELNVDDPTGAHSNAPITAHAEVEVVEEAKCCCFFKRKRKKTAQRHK
# [19] = molecular target: Casein kinase I isoform gamma-1 (Homo sapiens) (UniProt Q9HCP0); conditions: at 1 µM
# [20] = molecular target: Casein kinase I isoform gamma-2 (Homo sapiens) (UniProt P78368); conditions: at 0.1 µM;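 note: values are mean inhibition figures reported as part of the GSK PKIS dataset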
# Sequence of Casein kinase I isoform gamma-2 (Homo sapiens) (P78368 whole entry, looked up, canonical isoform): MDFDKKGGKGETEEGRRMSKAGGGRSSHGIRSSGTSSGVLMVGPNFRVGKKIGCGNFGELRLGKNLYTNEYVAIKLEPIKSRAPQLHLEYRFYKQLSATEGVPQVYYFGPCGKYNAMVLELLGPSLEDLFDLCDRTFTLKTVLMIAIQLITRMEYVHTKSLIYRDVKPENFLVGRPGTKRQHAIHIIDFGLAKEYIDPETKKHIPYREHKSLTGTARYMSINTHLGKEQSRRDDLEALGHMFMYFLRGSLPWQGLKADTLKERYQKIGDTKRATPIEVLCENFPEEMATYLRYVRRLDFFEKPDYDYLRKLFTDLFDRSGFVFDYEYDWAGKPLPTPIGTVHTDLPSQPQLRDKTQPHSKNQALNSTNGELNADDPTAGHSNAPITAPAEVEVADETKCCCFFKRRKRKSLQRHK
# Sequence of Serine/threonine-protein kinase pim-2 (Homo sapiens) (Q9P1W9 whole entry, looked up): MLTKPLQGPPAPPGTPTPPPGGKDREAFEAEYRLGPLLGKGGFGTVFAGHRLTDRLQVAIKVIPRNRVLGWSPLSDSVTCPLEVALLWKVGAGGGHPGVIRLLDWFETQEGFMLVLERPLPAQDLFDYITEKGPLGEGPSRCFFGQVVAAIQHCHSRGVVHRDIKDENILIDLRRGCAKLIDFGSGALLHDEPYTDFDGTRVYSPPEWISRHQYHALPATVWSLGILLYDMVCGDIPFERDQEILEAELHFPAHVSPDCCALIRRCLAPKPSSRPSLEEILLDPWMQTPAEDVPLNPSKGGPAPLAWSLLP
SMILES,inhibition [1],inhibition [2],inhibition [3],inhibition [4],inhibition [5],inhibition [6],inhibition [7],inhibition [8],inhibition [9],inhibition [10],inhibition [11],inhibition [12],inhibition [13],inhibition [14],inhibition [15],inhibition [16],inhibition [17],inhibition [18],inhibition [19],inhibition [20]
Cc1nnc(-c2ccc(C)c(-c3ccc(C(=O)NCc4ccc(Cl)cc4)cc3)c2)o1,-2.67%,0.64%,0.96%,1.56%,2.59%,1.09%,7.21%,5.11%,11.4%,1.16%,3.88%,4.06%,4.33%,1.65%,3.27%,2.79%,4.63%,0.71%,2.06%,-1.05%
CN1CCN(CCCNc2nc3ccc(Oc4ccc(NC(=O)Nc5cc(C(F)(F)F)ccc5F)cc4)cc3[nH]2)CC1,-1.74%,1.11%,-0.28%,-0.1%,-1.41%,0.75%,3.99%,-2.3%,0.76%,1.88%,3.78%,0.87%,-0.16%,-0.81%,-1.46%,1.84%,0.56%,-1.36%,-3.19%,-4.72%
C[C@@H](Oc1cc(-n2cnc3ccc(OCC4CCN(C)CC4)cc32)sc1C(N)=O)c1ccccc1Cl,2.74%,11.4%,52.7%,1.77%,2.11%,11.5%,42%,7.32%,22%,4.93%,6.08%,6.84%,13.6%,3.55%,3.8%,5.44%,6.37%,5.29%,8.54%,5.69%
O=C(Nc1n[nH]c2nc(-c3ccco3)ccc12)C1CC1,-0.06%,0.6%,-0.35%,-0.19%,-1.25%,4.89%,3.71%,0.98%,3.32%,1.19%,2.8%,1.99%,-0.53%,0.63%,-1.49%,0.06%,3.38%,0.09%,1.22%,-0.26%
Fc1ccc(-c2ncn(CCCN3CCOCC3)c2-c2ccncc2)cc1,0.84%,-1.36%,-2.93%,-0.65%,-1.42%,-2.01%,3.56%,-2.31%,2.48%,1.21%,0.48%,-0.41%,-0.42%,-1.62%,-0.63%,2.04%,5.39%,0.8%,1.79%,1.74%
CCc1ccc(Oc2nccc(-c3c(-c4ccc(F)cc4)ncn3C3CCNCC3)n2)cc1,0.04%,1.11%,3.63%,1.38%,2%,5.66%,14.7%,3.65%,19.4%,4.53%,4.95%,3.27%,5.22%,1.61%,2.6%,6.84%,36.5%,3.65%,14.8%,3.26%
CNC(=O)c1cncc(/C=C/c2c(C)cccc2C)c1,-3.47%,1.2%,2.65%,-0.02%,-0.41%,26.2%,76%,7.18%,27.6%,0.21%,0.94%,0.04%,-1.47%,-0.04%,-1.42%,4.35%,2.33%,-2.91%,-2.08%,-2.38%
Fc1ccc(-c2nc3n(c2-c2ccncc2)CCS3)cc1,-3.08%,-1.3%,-1.87%,1.2%,0.34%,5%,13.5%,1.21%,7.35%,2.27%,2.87%,3.08%,2.73%,1.01%,0.48%,10.8%,42.4%,0.76%,5.36%,-1.13%
COc1cc(N2CCN(C(C)C)CC2)ccc1Nc1nc(Nc2ccc(F)cc2C(=O)NC[C@@H](O)CO)c2cc[nH]c2n1,-3.2%,1.39%,5.28%,2.43%,4.77%,1.88%,9.27%,4.52%,9.21%,1.74%,4.23%,45.9%,84.9%,15.7%,53.7%,4.46%,12.9%,2.26%,17.9%,2.13%
CS(=O)(=O)CCNCc1cc(-c2cc3c(Nc4ccc(OCc5cccc(F)c5)c(Cl)c4)ncnc3s2)cs1,-0.99%,0.08%,2.3%,2.2%,1.6%,7.53%,7.6%,7.98%,0.61%,5.03%,4.88%,4.02%,4.37%,2.22%,2.42%,6.3%,8.73%,3.81%,4.73%,3.23%
COc1ccc(C2=C(N3CCc4ccccc43)C(=O)NC2=O)cc1,0.67%,-0.2%,0.86%,1.93%,2.12%,8.63%,8.47%,6.36%,11.3%,0.88%,7.18%,4.87%,6.13%,3.64%,3.35%,3.74%,8.77%,3.77%,4.09%,3.12%
